In all, about 69,000 compounds went through this assay and about 8,600 (12%) showed an effect of 50% or more. What follows is part of a selection rich in strong results, with near analogues and random picks from the rest.
Tested on: Plasmodium berghei
Assay: Screen against P. berghei liver stage (PbLuc), transformed with Luciferase, at 10uM
Format: functional, HepG2
Details: tested at 10 uM

| Compound | INHIBITION [%] |
| --- | --- |
| Cn1c(=O)oc2ccc(NC(=O)N3CCSCC3)cc21 | 24.7 |
| Cc1cnn(CCNc2ncnc3c2CCN(CC2CCOC2)CC3)c1 (centres undefined) | 60 |
| Cc1ncsc1C(=O)NCCNC(=O)OC(C)(C)C | -7.93 |
| Cc1n[nH]c(C)c1C1CCCN1C(=O)NCC(=O)Nc1ccccc1 (centres undefined) | 22 |
| CCCn1nccc1NC(=O)CN1CCCC1c1c(C)nn(C)c1C (centres undefined) | 34.1 |
| CCN1CCOC(CNCc2ccccc2OCc2ccncc2)C1 (centres undefined) | 19.5 |
| CCN(C)C(=O)Nc1cc(F)c(OC)cc1F | 14.9 |
| O=C(CCN1CCC(C(=O)c2cc(F)ccc2F)CC1)NC1CCCC1 | 36.2 |
| Cc1ccc(C2(O)CCN(C(=O)CCn3c(C)cccc3=O)CC2)nc1 | 28.7 |
| COCC1COCCC12CCN(S(=O)(=O)c1ccccc1)CC2 (centres undefined) | -27.1 |
| CN(C)C(=O)N1C[C@H]2CC[C@@H](C1)N(C(=O)c1cccc(N(C)C)c1)C2 | 26.7 |
| CC(C)N(C(=O)Cn1cc(Cl)cn1)c1ccccc1 | 21.8 |
| CC(C)CCN1C[C@@H]2C[C@H](C(=O)N3CCCC3)[C@H](C1)O2 | 10.6 |
| CC1CCN(CCNCc2cc(-c3ccccc3)cn3nnnc23)CC1 | 23.2 |
| CN(c1ccc(C(C)(C)C)cc1)S(=O)(=O)c1cc(C(=O)O)cs1 | 20.6 |
| CC(C)N1CCC(CNC(=O)CCc2cc(F)ccc2F)C1 (centres undefined) | -20.3 |
| O=C(Cn1cccnc1=O)NC(Cc1ccsc1)c1ccccn1 (centres undefined) | 41.5 |
| COC(=O)C(c1cc(F)ccc1F)N(C)C(=O)c1ccccn1 (centres undefined) | 36.1 |
| O=C1CO[C@@H]2CN(CC3CCOCC3)C[C@H]2N1CC1CC1 | 37.5 |
| COc1cc(C)c(-c2ccc(F)c3c2OC(CN)C3)cc1C (centres undefined) | 55.1 |
| O=C(NC1CCc2c(ccc(=O)n2CC2CC2)C1)c1cscn1 (centres undefined) | 41.2 |
| CCN1CCN(C2CCN(C(C(N)=O)c3ccc(F)cc3)CC2)C1=O (centres undefined) | 16.6 |
| CC(C)=CCN1CCN(C(=O)c2cc(C(C)C)no2)[C@H]2CS(=O)(=O)C[C@H]21 | -7.25 |
| O=C(NCCNc1ncccn1)N1CCN(c2nccs2)CC1 | -14.6 |
| CCCN(C)C(=O)c1ccc2c(c1)[nH]c(=O)n2CCOCC | 3.47 |
| CCCc1nc(N2CCCN(c3ccncc3)CC2)c2cnn(C)c2n1 | 39.1 |

| Compound | INHIBITION [%] |
| --- | --- |
| Cc1ccc(OCCCNC(=O)CN(C)c2ccc(C#N)cn2)cc1 | 49.3 |
| CNC(=O)c1nc2c(s1)CCN(C(=O)Cc1ccc(OC)cc1)CC2 | 14.2 |
| Cc1cc(C)n(C2CCCN(C(=O)CCCc3ccccn3)C2)n1 (centres undefined) | 16.9 |
| CC(C)SCCn1ccc2[nH]c(=O)c(C#N)cc2c1=O | 23.5 |
| CCN(Cc1cccnc1)CC1CCCO1 (centres undefined) | -0.113 |
| CCCN1CCC2(CC1)COc1ccccc1S(=O)(=O)N(CC1CC1)C2 | -17.1 |
| COc1ccc(-c2csc(N)c2C#N)cc1OC | 1.58 |
| CC(C)CNc1nc2c(cc1C(=O)NCC1CC1)CCNCC2 | 94.5 |
| Cc1nn(C)c(C)c1CCC(=O)N1CCCC(n2cccn2)C1 (centres undefined) | 16.9 |
| CCCC(C)C(=O)Nc1ccc(OC)nc1N1CCN(C(C)=O)CC1 (centres undefined) | 29.4 |
| Cc1nc(N(C)C2CCCCC2)ncc1C(C)NC(=O)c1cscn1 (centres undefined) | 59.2 |
| COC(=O)C1CCN(C(=O)Cn2ccc(-c3ccccc3)n2)CC1 | -35 |
| CCc1oc(C(=O)NC(C)c2ncn[nH]2)cc1CN1CCCC1 (centres undefined) | 7.24 |
| FC(F)(F)c1cc(C2CCNCC2)nc(-c2ccsc2)n1 | 1.62 |
| Cc1cc(CNC(=O)N2CCN(c3ccccc3)CC2)no1 | 14.2 |
| CNC(=O)COC1COC2(CCN(c3ccc(C)nn3)CC2)C1 (centres undefined) | 54.1 |
| Fc1cccc(C(NCc2ncc[nH]2)c2ccccc2)c1 (centres undefined) | 78.2 |
| Cc1cccc(NC(=O)N2CCCn3cnc(CN4CCCC4)c3C2)c1 | 15.1 |
| Cc1ccc(NC2CCN(C(=O)COC3CCCCC3)CC2)nn1 | -7.81 |
| Cc1cccc(C(=O)N(C)C2CCN(c3ccccn3)CC2)c1C | 37.3 |
| O=C(O)CSc1nnc(-c2cn[nH]c2)n1-c1ccccc1Cl | 9.87 |
| COc1cccc(CNc2cc(C)nc(-c3ccncc3)n2)c1O | 78.9 |
| O=C(c1cccnc1)N1CCCC1C1CCN(Cc2ccccc2)CC1 (centres undefined) | 73.6 |
| COc1cc(Oc2ccc(C(N)=O)cn2)ccc1CN1CCCC1 | -0.27 |
| COc1cccc2c1ccn2CCC(=O)N1CCC(C(=O)O)CC1 | 25.1 |
| CC(C)(C)c1nnc(CNc2cc(F)ccc2OCC2CCCO2)o1 (centres undefined) | 35.5 |

| Compound | INHIBITION [%] |
| --- | --- |
| Cc1ccc(C(=O)NS(=O)(=O)c2ccccc2F)c(=O)[nH]1 | 33.8 |
| COc1ccc(OC)c(C(O)CN2CCC(N3CCC(C)CC3)CC2)c1 (centres undefined) | 12.3 |
| O=C(c1ncccc1O)N1CCN(Cc2ccco2)C(CCO)C1 (centres undefined) | 17 |
| O=c1n(CCSCCOc2ccc(Br)cc2)nc2ccccn12 | 2.49 |
| Cc1noc(C)c1CNC(=O)N1CCC(CO)CC1 | 11.8 |
| Cc1noc(CNC(=O)C(C)(C)NC(=O)OC(C)(C)C)n1 | 22 |
| CN(Cc1ccnc2ccccc12)C1CCS(=O)(=O)C1 (centres undefined) | 45.2 |
| CC(C(=O)Nc1ccnn1C(C)C)N1CCc2nn(C)c(=O)cc2C1 (centres undefined) | 1.98 |
| O=C1NCCCC12CCN(c1nc3c(c(C(F)(F)F)n1)CCCC3)C2 (centres undefined) | 80.7 |
| CCC(CC)NC(=O)c1cccnc1-n1cccn1 | 55.9 |
| c1nn(C2CCCCC2)cc1-c1cncn1CCCN1CCCCC1 | 18.75 |
| CCC[C@H]1CN(S(=O)(=O)c2ccccc2)C[C@@H]1N | -2.34 |
| Cc1cnc(CNC(=O)[C@@]23CCO[C@@H]2CCNC3)cn1 | 49.4 |
| O=C(CCN1CCCC(CO)(CC2CC2)C1)NCc1cccc(Cl)c1 (centres undefined) | 4.66 |
| O=C(NCc1ccccn1)[C@@H]1CCO[C@@H]2CCN(Cc3ccoc3)C[C@H]21 | 54.6 |
| CS(=O)(=O)N1CCCC(C(=O)Nc2cnn(COCC(F)(F)F)c2)C1 (centres undefined) | 4.08 |
| c1ccc(CCN2CCC(OCC3CCCCO3)CC2)nc1 (centres undefined) | 7.24 |
| COc1ccc(NC(=O)C(C)n2cncn2)cn1 (centres undefined) | -33.9 |
| CN(Cc1ccccc1)c1ccc(C(F)(F)F)cn1 | 38.6 |
| O=S1(=O)NC(C2CCN(Cc3ccncc3)CC2)Nc2ccccc21 (centres undefined) | 1.5 |
| CN(Cc1nccs1)c1nc(-c2ccccn2)nc2c1CCNCC2 | 13.7 |
| CN1CCN(C(=O)C2CCCc3[nH]ncc32)CC1 (centres undefined) | -3.12 |
| COCC1Cn2nnc(-c3cnn(C)c3)c2CN1Cc1ccc(C)s1 (centres undefined) | 11.8 |
| CC(CNC(=O)c1cnc[nH]1)Oc1ccccc1Br (centres undefined) | 57.2 |
| CS(=O)(=O)N1CC[C@]2(O)CCN(c3cc(C#N)ccn3)C[C@@H]2C1 | 52.2 |
| c1cncc(COCC2C[C@@H]3OCCN(Cc4cccnc4)[C@H]3C2)c1 (some centres undefined) | 23.6 |

| Compound | INHIBITION [%] |
| --- | --- |
| COc1ccc2c(c1)CN(Cc1ccco1)C(=O)CCN2 | 17.7 |
| O=C(Nc1ccccc1F)C1CSCN1C(=O)CCc1ccco1 (centres undefined) | -39.2 |
| CCN(C)C[C@H]1CC[C@@H](Cc2ccc3c(cnn3C)c2)O1 | 58.2 |
| CCOCCCNC(=O)C1(C)CCC(=O)N1c1ccccc1OC (centres undefined) | 32.1 |
| CC(C)OCCCNC(=O)CS(=O)(=O)Cc1ccc(Cl)cc1 | 9.64 |
| CC(C(=O)N(C)C)N1CCc2onc(-c3cccc(F)c3)c2C1 (centres undefined) | 40.9 |
| O=C(COCC(F)(F)F)NS(=O)(=O)c1ccc2c(c1)OCCCO2 | 63.5 |
| COc1ccc(CN(Cc2cn(C)nc2C)CC2CCCO2)c(OC)c1 (centres undefined) | 21.9 |
| CN(C)CCN1CCO[C@@H]2CCN(C(=O)c3cccn3C)CC[C@H]21 | -16.2 |
| CN(C(=O)Cc1c[nH]c2ccccc12)C1CCN(c2ccccn2)CC1 | 53.8 |
| CCCC1COCCN1Cc1ccc(S(=O)(=O)NC)cc1 (centres undefined) | -6.39 |
| N#Cc1cccc(CN2CCO[C@@H]3CNC[C@@H]32)c1 | 16.9 |
| c1cc(C2CCN(c3cnccn3)CC2)ccn1 | 18.4 |
| Cn1nnnc1SC1CCCN(c2ccccc2Cl)C1=O (centres undefined) | -40 |
| NC(=O)CC1CCCN(c2cncc(SCc3ccccc3)n2)C1 (centres undefined) | -13.7 |
| CC(=O)NCc1ccc(-n2ccnc2C)nc1 | 57.6 |
| CN(C)C(=O)C1CCC2(CCN(C(=O)Nc3cccc(F)c3)CC2)O1 (centres undefined) | 18.6 |
| O=C(NCCN1CCOCC1)C(OC1CCCC1)c1ccccc1 (centres undefined) | 69.5 |
| Cc1nc(C)n(CC2CCCN(Cc3cccc(C(N)=O)c3)C2)n1 (centres undefined) | -43.5 |
| Cc1ccc2nnc(C(=O)NCC3CCCC3)nc2c1 | -4.01 |
| CC(=O)N1CCO[C@@H]2CN(S(=O)(=O)C3CC3)C[C@@H]2C1 | 50.3 |
| CCN(CC)CCNc1nc(C(C)C)nc2c(C)nn(CC)c12 | 44.9 |
| N#Cc1cccc(CN2Cc3nccn3CC(CN3CCCC3)C2)c1 (centres undefined) | -13 |
| CCNc1nc2cn(-c3ccc(Cl)cc3)c(=O)c-2c[nH]1 | -64.5 |
| Cc1occc1C(=O)N1CCc2c(COCC3CC3)cncc2C1 | 27.9 |
| Cc1nc(N)sc1C(=O)N1Cc2ccccc2OC2(CCOCC2)C1 | 61.7 |

— ChEMBL document CHEMBL4513216, “Probing the Open Global Health Chemical Diversity Library for Multistage-Active Starting Points for Next-Generation Antimalarials” (ACS Infect Dis, 2020)
